# Compound activity deposited in PubChem by The Scripps Research Institute Molecular Screening Center.
# In the library only some 3.5% were active in any assay of this set; here they are far more common.
# MITF primary – inhibitors of human MITF; 650,000 compounds, 0.91% hits; O75030; inhibition, % at 2.6 µM; AlphaScreen MITF homodimerization, bead proximity signal; in the data active = inhibition above about 50%;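 also: 0% = vehicle wells with protein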
# FBW7 act – human FBW7 E3 ligase activation, primary screen; 650,000 compounds, 0.13% hits; AID 1259310; AlphaScreen FBW7–phospho-cyclin E peptide binding, activator screen; normalized activity (activation), % at 26.1 µM; in the data active = normalized activity above about 1.9%;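 also: purified mutant Fbw7 with reduced substrate affinity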
# TEAD-YAP inh – TEAD-YAP interaction inhibition; HEK-TIYL cells, TEAD-Gal4/YAP UAS-luciferase luminescence; inhibition, % at 9.12 µM; 640,000 compounds, 1.4% hits; AID 1259422; in the data active = inhibition above about 32%;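 also: 0% = median of test compound wells and 100% = reference inhibitor wells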
# GPR151 ag – activators of human GPR151; activation, % at 11.2 µM; PathHunter beta-arrestin GPR151 cells, luminescence; Q8TDV0; 650,000 compounds, 1% hits; in the data active = activation above about 4.9%;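 also: 0% = median of compound wells and 100% = cells with positive control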
# GPR151 conf act – confirmation of human GPR151 activators; shares compounds with GPR151 ag; GPR151 PathHunter beta-arrestin cells, luminescence, 90 min; % of EA-reagent control over plate median; activation, % at 11.2 µM; 6,700 tested, under 10 active;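 active = mean percent activation across replicates above the confirmation screen cutoff of 4.91%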
# GPR119 ag – GPR119 activation, counter-screen for GPR151 activators | shares compounds with GPR151 ag | GPR119 PathHunter beta-arrestin cells, luminescence, 90 min; 0 = compound-well median, 100 = enzyme-acceptor control | activation, % at 11.2 µM | 6,700 compounds, 0.3% hits | AID 1508611;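 active = mean percent activation in the counterscreen above 29.09%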;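 also: counterscreen on off-target GPR119 to flag nonselective hits from the GPR151 activator screen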
# Target sequence (Q8TDV5 whole entry, looked up): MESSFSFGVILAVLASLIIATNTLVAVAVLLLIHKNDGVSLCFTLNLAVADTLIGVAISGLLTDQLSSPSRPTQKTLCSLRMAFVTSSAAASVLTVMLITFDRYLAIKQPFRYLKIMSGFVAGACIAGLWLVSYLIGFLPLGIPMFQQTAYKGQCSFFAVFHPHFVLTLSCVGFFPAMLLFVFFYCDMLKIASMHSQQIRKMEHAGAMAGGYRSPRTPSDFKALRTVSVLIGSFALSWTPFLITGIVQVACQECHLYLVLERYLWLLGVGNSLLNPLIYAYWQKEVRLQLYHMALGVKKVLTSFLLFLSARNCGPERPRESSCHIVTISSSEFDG
# Starred values were filed as active, the others as inactive; . = no result given.
SMILES,MITF primary,FBW7 act,TEAD-YAP inh,GPR151 ag,GPR151 conf act,GPR119 ag
CCN(CC)/C(=N/OC(=O)c1ccc(C)cc1)c1nonc1N,1.9,-0.2,-4.5,-0.7,.,.
CCN1C(=O)C2(/C(=C(\O)c3ccc(C)cc3)C(=O)C(=O)N2CCCN(C)C)c2ccccc21 (stereo not given),-16.7,-0.1,4.5,0.1,.,.
S=C(NCCN1CCOCC1)Nc1cccc2cnccc12,-10.9,-0.3,-8.4,-0.5,.,.
Cc1cc(OCC(=O)NCc2cccnc2)ccc1[N+](=O)[O-],2.2,0.0,-7.2,5.2*,-0.8,2.2
CC(O)CNc1nc2ccccc2n1CC(=O)N1CCc2ccccc21 (stereo not given),0.0,-0.2,6.5,10.0*,-0.5,8.6
COc1ccc(Cl)cc1NC(=O)CN(C)CC(=O)Nc1ccc(Br)cc1,6.4,-0.1,4.7,7.5*,0.6,1.3
Cn1c(=O)c2c(nc(Cl)n2CC(=O)NCc2ccccc2)n(C)c1=O,14.9,0.2,11.6,6.5*,0.0,7.4
O=C(c1ccccc1)N1CCN(C(=O)c2cccnc2)CC1,7.7,0.2,14.0,1.4,.,.
CCCCc1nnc2sc(NC(=O)c3ccc(F)cc3)nn12,-10.6,0.1,0.9,5.6*,0.2,-6.5
Cc1c(C(=O)Nc2c(F)cccc2F)sc2ncnc(N3CCN(c4ccccc4)CC3)c12,21.7,-0.4,-4.6,0.8,.,.
CCCC(=O)Nc1nn2c(-c3cccc(OC)c3)nnc2s1,0.1,0.0,-4.2,5.2*,0.4,-4.8
COc1ccc(N/C=C(/C#N)c2nc(-c3ccccc3)cs2)cc1,3.7,0.2,-2.8,10.0*,-1.1,-14.0
CC(c1ccccc1)C1CC(=O)N(c2ccc(Cl)cc2)C1=O (stereo not given),12.3,0.3,1.8,0.7,.,.
O=S(=O)(c1ccc(N2CCCC(C(F)(F)F)C2)nc1)N1CCCC1 (stereo not given),-1.5,0.0,-3.7,5.8*,0.4,3.0
CCOC(=O)c1sc(NC(=O)c2c(F)cccc2F)nc1C,-6.0,0.0,-6.5,7.8*,0.0,16.2
COc1ccc(C(=O)N/N=C(/C)c2ccc(OC)cc2OC)cc1,4.1,-0.1,-30.7,1.2,.,.
O=C(CCc1nnc(COc2ccccc2)o1)NCc1nc2ccccc2s1,8.8,0.0,-1.0,5.1*,0.7,5.9
O=C(NC1CCCCC1)N1c2ccccc2C=Cc2ccccc21,10.4,-0.2,4.9,0.3,.,.
COc1ccc(-c2noc(N3CCC(C(=O)O)CC3)n2)cc1,-2.2,-0.2,-1.9,1.5,.,.
COc1ccc(C2CC(c3cccs3)=NN2C(=O)CSc2nnc(CNC(=O)c3cccc(OC)c3)n2-c2ccccc2)cc1 (stereo not given),-9.4,-0.1,1.6,5.8*,1.4,0.7
COc1cc(C)ccc1OCc1cc(C(=O)N2CCSCC2)no1,-7.5,-0.1,-76.0,6.0*,0.2,-0.2
Cc1ccc(CNc2nc3c(s2)CCCC3)cc1,19.1,0.2,-3.5,-1.7,.,.
CCOc1cccc2sc(N(CCN(C)C)C(=O)c3cc(Cl)ccc3[N+](=O)[O-])nc12,16.3,-0.1,5.4,7.1*,1.2,7.0
CCCN(CCC)S(=O)(=O)c1ccc(NS(C)(=O)=O)cc1,-0.4,-0.2,-1.2,-0.2,.,.
Cc1ccc(OCC(=O)O/N=C(\N)Cc2ccc([N+](=O)[O-])cc2)c(C)c1,-6.5,0.0,11.9,1.9,.,.
SMILES,MITF primary,FBW7 act,TEAD-YAP inh,GPR151 ag,GPR151 conf act,GPR119 ag
COc1ccc(-c2noc(N3CCN(c4ccc(C)cc4)C(C)C3)n2)cc1 (stereo not given),1.4,0.0,1.3,5.0*,-0.9,-1.9
Cc1ccc(S(=O)(=O)NCC2(c3cccs3)CCOCC2)c(C)c1,4.4,0.3,-1.4,7.3*,1.4,-6.2
Cc1ccc(CC(CC(=O)O)C(=O)O)cc1 (stereo not given),0.6,0.1,-1.2,6.8*,-0.9,-13.5
Cc1ccc(NC(=O)Cn2cnc3sc(C(=O)Nc4ccccc4)c(C)c3c2=O)cc1,6.0,0.6,11.2,8.9*,0.4,2.0
NC(=O)c1ccccc1NC(=O)COC(=O)c1ccccc1-c1nc2ccccc2s1,18.8,0.2,4.2,-2.0,.,.
Cc1nn(C)cc1CN1CCC(CO)(CCOc2ccccc2)CC1,3.8,0.1,5.2,10.7*,0.8,7.7
Cc1nc2c(C(=O)O)cnn2c(C)c1Cc1ccc(Cl)cc1,6.2,0.0,7.2,5.8*,0.7,7.8
CCOC(=O)c1sc(NC(=S)NC(=O)c2ccccc2F)nc1C,-0.7,-0.1,10.1,-0.5,.,.
CCOc1ccc(-n2cc(-c3ccccc3)c3c(SCc4cccc(C)c4)ncnc32)cc1,-4.8,0.0,-1.1,1.0,.,.
CC(C)c1ccc(NC(=O)c2ccc(F)c(S(=O)(=O)NCc3ccco3)c2)cc1,5.7,-0.1,4.7,-0.9,.,.
Cc1cc(F)ccc1NC(=O)C1CCCCC1C(=O)O (stereo not given),8.2,-0.1,5.6,0.9,.,.
O=C(Nc1ccc(Br)cn1)c1nn2c(C(F)(F)F)cc(-c3ccc(Br)cc3)nc2c1Cl,2.3,0.4,4.8,-0.7,.,.
CCOC(=O)C1CCN(Cc2ccc(OC)cc2OC)CC1,23.8,0.0,5.6,1.9,.,.
O=C(O)CN1C(=O)c2ccc(Oc3cccc([N+](=O)[O-])c3)cc2C1=O,-3.1,0.2,-1.5,0.3,.,.
O=C(CN1CC(=O)N2CCCC2C1=O)NCCc1ccc(Cl)cc1 (stereo not given),-2.4,0.0,-3.2,7.8*,-0.5,-2.1
Cc1nc2ccc(Cl)cc2c(-c2ccccc2)c1C1=NN(C(=O)CCC(=O)O)C(c2ccccc2F)C1 (stereo not given),15.1,0.1,10.7,0.2,.,.
C/C=C/C(=O)N1c2ccc(OC)cc2C(C)=CC1(C)C,6.5,-0.1,-3.7,-0.6,.,.
CN1CCN(CCCN2c3ccccc3Sc3ccc(S(=O)(=O)N(C)C)cc32)CC1,-5.4,-0.1,.,5.4*,-0.8,-7.4
COc1ccc(CN2CCN(Cc3ccc(C(F)(F)F)cc3)CC2)cc1OC,23.5,-0.5,14.0,-1.6,.,.
Cc1cc(C(F)(F)F)nc2snc(Br)c12,7.8,0.0,2.0,5.2*,-1.0,-8.7
CCOC(=O)c1c(NC(=O)CSc2ncccn2)sc2c1CCC(C)C2 (stereo not given),-3.5,0.0,10.8,1.7,.,.
CCCOc1ccc([N+](=O)[O-])cc1C=C1C(=O)NC(=S)NC1=O,-0.2,-0.2,5.7,5.1*,-0.1,-3.5
COc1ccc(S(=O)(=O)NCCSC(C)(C)C)c(Cl)c1Cl,7.5,0.0,-2.8,8.6*,1.6,8.2
C/C(CC(=O)NCCc1ccccc1)=N\NC(=O)c1ccccc1Cl,-0.5,0.6,-26.0,-1.1,.,.
COc1ccc(C)cc1S(=O)(=O)N(CC(=O)N1CCOCC1)Cc1ccccc1,8.9,0.2,3.0,12.1*,-0.6,-4.7
CCCCNCC(=O)Nc1ccccc1N1CCCCCC1,11.7,-0.2,4.0,-0.1,.,.
